# Test results published in ChEMBL document CHEMBL4513216, “Probing the Open Global Health Chemical Diversity Library for Multistage-Active Starting Points for Next-Generation Antimalarials” (ACS Infect Dis, 2020).
# Screen size: about 69,000 compounds; about 8,600 (12%) showed an effect of 50% or more. For the sample, strong results were picked, then their nearest neighbours and some compounds at random.
# System: Plasmodium berghei
# Assay: Screen against P. berghei liver stage (PbLuc), transformed with Luciferase, at 10uM
# Format: functional, HepG2
# Settings: tested at 10 uM
row,Structure (SMILES),INHIBITION
1,CNC(=O)NCC(CO)Cc1ccccc1OC(F)(F)F (configuration not stated),16%
2,CC(C)(C)SCC(=O)NCCc1csc(N2CCCC2)n1,78.2%
3,CC(=O)N1CCCC(c2ccc(CO)c(-c3c(C)noc3C)n2)C1 (configuration not stated),18.4%
4,Cc1nc(C(C)C)sc1C(=O)NCCn1ccnc1,29.8%
5,CSc1ccc(CN2C[C@@H]3CC[C@@](O)(c4ccc(C)cn4)[C@@H]3C2)cc1,75.3%
6,COc1c(CNCc2cccnc2N2CCN(C)CC2)c(C)nn1C,51.3%
7,COc1ccc(C(C(=O)O)N2CCN(C3CCCC3)CC2)cc1C (configuration not stated),43%
8,Cc1nc(C)n(C2CCCN(C(=O)c3ccc(O)nc3)C2)n1 (configuration not stated),16.1%
9,COCCc1noc(CN2CCCC(Cn3cncn3)C2)n1 (configuration not stated),-0.96%
10,Cc1oc(-c2ccco2)nc1CNC1CCCN(c2cccnn2)C1 (configuration not stated),-21.55%
11,CC(C)(C)c1ncc(CNc2ccccc2Cn2cncn2)s1,60.6%
12,Cc1cnn(C2CN(Cc3nc(C(C)(C)C)no3)C2)c1,29.4%
13,CCN1CCN(C(=O)c2ccc3c(c2)CCCN3)[C@H]2CS(=O)(=O)C[C@H]21,33.2%
14,N#Cc1cccc(C(=O)NC2CCc3c(ccc(=O)n3CC3CC3)C2)c1 (configuration not stated),-19.2%
15,CN(C)C(=O)[C@@H]1CC[C@@H]2[C@@H](CCN2Cc2nccs2)O1,-22.1%
16,Cc1csc2c(C3CCCN(C(=O)CCn4ccnc4)C3)nc(C)n12 (configuration not stated),57.3%
17,CCc1c(C)[nH]c(C(C)(N)CC)nc1=O (configuration not stated),29.7%
18,Cc1cc(C)n(C2CCCN(C(=O)c3ccc4c(c3)COC4)C2)n1 (configuration not stated),15.815%
19,CC1CCN(C(=O)CSCc2nc(C3CC3)no2)CC1,-42.2%
20,O=c1oc(-c2ccc(F)cc2)nn1CN1CCN(C2CCCC2)CC1,29.4%
21,Cn1ncc(C(=O)O)c1C(=O)Nc1nc2ccccc2s1,45.4%
22,CC(C)[C@@H]1CN(CCOc2ccccc2)C[C@H]1NS(=O)(=O)N(C)C,33.2%
23,N#Cc1ccc(CN(CC(N)=O)C2CCCC2)cc1,90.2%
24,CC(C)c1nc(-c2cc(C(=O)N3CCN(C)CC3)c3ccccn23)cs1,10.5%
25,COc1ccc(C2(NC(=O)CCn3cncn3)CCCCC2)cc1,62.6%
26,CC(NC(=O)Nc1ccc(-n2cncn2)cc1)C(=O)NC(C)(C)C (configuration not stated),41.4%

row,Structure (SMILES),INHIBITION
1,CC(C)N1CC[C@@H]2OC[C@H](C(=O)Nc3cccnc3)C[C@@H]2C1,-25.1%
2,O=c1c2c[nH]c(N3CCC(O)CC3)nc-2cn1Cc1cccc(F)c1,11.8%
3,Cc1cc(NC2CCc3nc(C)nn3C2)n2ncnc2n1 (configuration not stated),-12.5%
4,CCCN1CCN(C(=O)c2cnc(C)nc2)[C@H]2CS(=O)(=O)C[C@H]21,2.15%
5,Cn1cncc1-c1nnc([C@H]2CCN(CC(C)(C)C)C2)o1,57.4%
6,O=c1cc(N2CCNCC2)cnn1Cc1noc(C2CCCC2)n1,78.6%
7,Cc1nn(C)c(N2CCOCC2)c1CNCc1cccnc1,32.2%
8,Cc1noc(C)c1-c1cncc(C2CCCN2Cc2nccs2)n1 (configuration not stated),15.9%
9,CC(C)c1nnc(NC(=O)Cc2csc(-c3nnc[nH]3)n2)s1,76.7%
10,Cc1ccnc(NCc2ccccc2N2CCOCC2)n1,46.3%
11,Cc1ncccc1CNCC1CCN(CCO)CC1,-64.9%
12,CCN1CCC2(CN(C(C)=O)CC23CCN(CC2CC2)CC3)C1=O (configuration not stated),-23.3%
13,Cc1ccccc1CSc1nc(N)cc(N2CCCC(C(N)=O)C2)n1 (configuration not stated),41.3%
14,Cn1cc(CN2CCCC(CCc3c(F)cccc3F)C2)cn1 (configuration not stated),30.5%
15,COCCCN1CCN(CCOC)C(C)C1 (configuration not stated),-23.8%
16,CN1CCC2(CC1)C(=O)N(CC1CC1)c1ccccc12,14.1%
17,CN(C)C(=O)[C@@H]1C[C@@H]2CCN(C3CCOCC3)C[C@H]2O1,21.4%
18,CCCOC1CCCN(C(=O)c2csc(S(N)(=O)=O)c2)C1 (configuration not stated),0.991%
19,Cc1cnc(CCN(C)C(=O)c2cccc(C)c2O)s1,58.8%
20,CN(C)CCN1CCOCC2(C1)CN(Cc1ccco1)CCO2 (configuration not stated),26.7%
21,c1ccc(-c2nnn3c2COC(CNCC2CCOCC2)C3)cc1 (configuration not stated),44.9%
22,CN(C)c1ncccc1CNc1snc(Cl)c1C#N,49.1%
23,OCC1(NCc2cnc(-c3cccs3)s2)CCOCC1,0.0944%
24,COc1ccnc(CNc2cc(C3CC3)ncn2)c1,-47.2%
25,Cc1cccc(COC2COC3(CCN(Cc4ccoc4)CC3)C2)n1 (configuration not stated),11.4%
26,COCCN(Cc1cnn(C)c1)C(=O)C1CCN(C2CCCCC2)CC1,36.7%
